Several values for one entry are separate records, joined by “and”; a condition that tells them apart may be missing. Identical values can stand only once. Screen size: about 5,500 compounds; about 2,000 (36%) were called active. Not shown: some 18% with an inconclusive outcome. Rule as the data show it: active = normalized growth mostly below about 0.91 (no sharp cut-off); inconclusive = no clear call, values can overlap the other calls; inactive = mostly above about 0.92. The list shows a part of the results.
Assay: chemical genetic growth profiling, strain panel (AID 1159580);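 also: tested at 20 µM; growth read once vehicle control cultures reached saturation at 30 °C; 1 = growth at the plate median or of vehicle wells; lower values mean less growth of the strain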
Conditions: S. cerevisiae deletion strains, growth OD

Measured: normalized growth

CC(=O)O[C@@H]1CC2C(C)(C)[C@H](O)CC[C@]2(C)C2CC[C@@]3(C)[C@H](c4ccoc4)OC(=O)C4OC43[C@@]21C (stereo partly specified)
inactive: locus YAL021C, strain ccr4, active compounds read low 0.991 | locus YAL026C, strain drs2, active compounds read low 1.03 | locus YAL030W, strain snc1, active compounds read low 1.01 | locus YBL061C, strain skt5, active compounds read low 1.01 | locus YBR009C, strain hhf1, active compounds read low 1.04 | locus YBR021W, strain FUR4, active compounds read low 0.974 | locus YBR023C, strain chs3, active compounds read low 1.02 | locus YBR171W, strain sec66, active compounds read low 1.02 | locus YBR229C, strain ROT2, active compounds read low 0.957 | locus YBR231C, strain swc5, active compounds read low 1.02 | locus YBR279W, strain paf1, active compounds read low 1.01 | locus YCL011C, strain gbp2, active compounds read low 1.01 | locus YCL016C, strain dcc1, active compounds read low 1.02 | locus YCL029C, strain bik1, active compounds read low 0.993 | locus YCL061C, strain MRC1, active compounds read low 1.02 | locus YCL069W, strain vba3, active compounds read low 1 | locus YCR088W, strain abp1, active compounds read low 1.01 | locus YDL005C, strain med2, active compounds read low 1.02 | locus YDL035C, strain GPR1, active compounds read low 0.984 | locus YDL040C, strain nat1, active compounds read low 1 | locus YDL074C, strain BRE1, active compounds read low 1 | locus YDL101C, strain DUN1, active compounds read low 0.998 | locus YDL134C, strain PPH21, active compounds read low 1.03 | locus YDL185W, strain tfp1, active compounds read low 0.97 | locus YDL192W, strain arf1, active compounds read low 0.999 | locus YDR001C, strain nth1, active compounds read low 1.01 | locus YDR069C, strain doa4, active compounds read low 1.04 | locus YDR101C, strain arx1, active compounds read low 0.967 | locus YDR137W, strain rgp1, active compounds read low 1.02 | locus YDR159W, strain sac3, active compounds read low 1.05 | locus YDR162C, strain NBP2, active compounds read low 0.999 | locus YDR195W, strain ref2 1.03 | locus YDR297W, strain sur2, active compounds read low 1.01 | locus YDR318W, strain mcm21, active compounds read low 0.996 | locus YDR334W, strain swr1, active compounds read low 1.01 | locus YDR335W, strain msn5, active compounds read low 1.03 | locus YDR388W, active compounds read low 1 | locus YDR392W, strain spt3, active compounds read low 0.834 | locus YDR502C, strain sam2, active compounds read low 1.01 | locus YEL003W, strain gim4, active compounds read low 1.03 | locus YEL037C, strain rad23, active compounds read low 1.01 | locus YEL061C, strain CIN8 (second series), active compounds read low 1.02 | locus YER015W, strain faa2, active compounds read low 1.01 | locus YER016W, strain bim1, active compounds read low 1.02 | locus YER110C, active compounds read low 0.98 | locus YER111C, strain swi4, active compounds read low 1.02 | locus YER155C, strain BEM2 (second series), active compounds read low 1.03 | locus YER155C, strain BEM2, active compounds read low 1.01 | locus YER167W, strain BCK2, active compounds read low 0.996 | locus YFR010W, strain ubp6, active compounds read low 1.04 | locus YGL078C, strain dbp3, active compounds read low 1.01 | locus YGL086W, strain mad1, active compounds read low 0.984 | locus YGL167C, strain pmr1, active compounds read low 1.01 | locus YGL173C, strain kem1, active compounds read low 1.01 | locus YGL227W, strain vid30, active compounds read low 1.02 | locus YGL240W, strain doc1, active compounds read low 1.04 | locus YGL248W, strain PDE1, active compounds read low 1.01 | locus YGL253W, strain hxk2, active compounds read low 0.997 | locus YGR135W, strain pre9, active compounds read low 1.05 | locus YGR252W, strain gcn5, active compounds read low 1.04 | locus YHR013C, strain ard1, active compounds read low 1.02 | locus YHR027C, strain rpn1, active compounds read low 1.01 | locus YHR030C, strain SLT2, active compounds read low 1.07 | locus YHR079C, strain IRE1 (second series), active compounds read low 0.983 | locus YHR079C, strain IRE1, active compounds read low 1.05 | locus YHR094C, strain hxt1, active compounds read low 0.989 | locus YHR129C, strain ARP1, active compounds read low 1.01 | locus YHR142W, strain chs7, active compounds read low 0.939 | locus YHR200W, strain rpn10, active compounds read low 0.996 | locus YIL066C, strain RNR3, active compounds read low 0.973 | locus YIL073C, strain SPO22, active compounds read low 0.958 | locus YIL125W, strain kgd1, active compounds read low 0.962 | locus YIR030C, strain dcg1, active compounds read low 0.988 | locus YJL092W, strain hpr5, active compounds read low 1.02 | locus YJL095W, strain BCK1 (second series), active compounds read low 1.02 | locus YJL095W, strain BCK1, active compounds read low 1.06 and 1.08 | locus YJL115W, strain asf1, active compounds read low 1.02 | locus YJL129C, strain trk1, active compounds read low 1 | locus YJL134W, strain LCB3, active compounds read low 0.991 | locus YJL154C, strain vps35, active compounds read low 0.999 | locus YJL164C, strain tpk1, active compounds read low 1.02 | locus YJL166W, strain qcr8, active compounds read low 1.02 | locus YJL168C, strain set2, active compounds read low 0.996 | locus YJL187C, strain SWE1 (second series), active compounds read low 1.02 | locus YJL187C, strain SWE1, active compounds read low 1.01 | locus YJR043C, strain POL32, active compounds read low 0.977
